In PubChem BioAssay one finds composite z-score and z-score data, which are given here for 16 molecules.

Experiment [1] concerns Human papillomavirus type 1a protein E7 (residues 44-93). Kind of experiment: small molecules binding HPV E7 44-93 – biochemical, small-molecule microarray, residues 44-93, 635 nm fluorescence, primary screen (AID 1108).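 Also: E7 fragment applied at 1 µg/mL in TBST for 1 h at 4 C; score combines spot fluorescence with its signal to noise ratio.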 The following applies: fluorescence 635 nm, higher = more signal.
Experiment [2] in a line: hepatitis C replication reporter changes, two-sided – Huh7 cells, luciferase reporter, HCV replication inhibitor project, primary screen (AID 1109).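 Also: huh7 hepatoma cells harbouring a luciferase neomycin HCV replicon reporter; luciferase luminescence as measure of HCV replicon replication; test concentration not given here.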 The note with it: Huh7 HCV replicon luciferase reporter, 48 h; higher = more signal. For orientation: A reporter such as luciferase makes a cellular process visible.
Experiment [3] has as its target Left-right determination factor 2 (Homo sapiens) (UniProt O00292). Kind of experiment: small molecules binding LEFTY2 protein – biochemical, small-molecule microarray, 635 nm fluorescence scan, primary screen (AID 1110). The note with it: higher = more signal.
Experiment [4] addresses Calmodulin-1 (Homo sapiens) (UniProt P0DP23). Kind of experiment: small molecules binding calmodulin-1 with EGTA – biochemical, small-molecule microarray, Cy5-labelled CALM1, profiling panel (AID 1111).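 Also: labelled calmodulin applied in Tris saline Tween buffer holding calcium plus EGTA and DTT.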 The following applies: Cy5-CALM1 binding fluorescence, higher = more signal.
Experiment [5] shares this target. Kind of experiment: small molecules binding Ca-loaded calmodulin-1 – biochemical, small-molecule microarray, Cy5-labelled CALM1, plus calcium, artefact control for SMM control-protein annotation, profiling panel (AID 1112).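 Also: score merges spot fluorescence with signal to noise from triplicate slides.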 The note with it: Cy5-CALM1 binding fluorescence, higher = more signal.
Experiment [6] in a line: probe aWnt5a binding to arrayed compounds – biochemical, biotinylated probe, 635/667 nm fluorescence, primary screen (AID 1113).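 Also: score merges 667 nm fluorescence intensity with signal-to-noise per printed feature.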 The following applies: small-molecule microarray, higher = more signal.
Experiment [7] is described as follows: probe aShh binding to arrayed compounds – biochemical, biotinylated probe, 635/667 nm fluorescence, primary screen (AID 1114).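 Also: probe is biotin-labelled aShh protein from a stem cell growth factor screen; measures binding of labelled protein to compounds printed on the slide; score merges feature fluorescence at 667 nm with signal-to-noise.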 The note with it: small-molecule microarray, higher = more signal.
Experiment [8] in a line: probe aNog binding to arrayed compounds – biochemical, biotinylated probe, 635/667 nm fluorescence, primary screen (AID 1115).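 Also: probe is biotinylated aNog protein used at 0.15 µg/mL for 1 h at 4 C; z-score combines 667 nm fluorescence of each spot with its signal to noise.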 The following applies: small-molecule microarray, higher = more signal.
The target in experiment [9] is Torsin-1A-interacting protein 1 (Homo sapiens) (UniProt Q5JTV8). Kind of experiment: compound microarray binding of lysate hLAP1 – cell lysate, small-molecule microarray, COS7 lysate, 635/667 nm fluorescence, primary screen (AID 1116). The following applies: 635 nm fluorescence, higher = more signal.
The target in experiment [10] is Alpha-bungarotoxin (Bungarus multicinctus) (UniProt P60615). Kind of experiment: compounds binding labelled alpha-BTX control protein – biochemical, small-molecule microarray, Alexa647 label, 635/667 nm fluorescence, artefact control for SMM control protein annotation, profiling panel (AID 1117). The following applies: alpha-BTX-A647 binding fluorescence, higher = more signal.
Sequence of Alpha-bungarotoxin (Bungarus multicinctus) (P60615 whole entry, looked up): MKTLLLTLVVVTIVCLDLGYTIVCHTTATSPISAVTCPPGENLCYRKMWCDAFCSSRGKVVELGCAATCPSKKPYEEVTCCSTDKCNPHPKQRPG

Sequence of Left-right determination factor 2 (Homo sapiens) (O00292 whole entry, looked up): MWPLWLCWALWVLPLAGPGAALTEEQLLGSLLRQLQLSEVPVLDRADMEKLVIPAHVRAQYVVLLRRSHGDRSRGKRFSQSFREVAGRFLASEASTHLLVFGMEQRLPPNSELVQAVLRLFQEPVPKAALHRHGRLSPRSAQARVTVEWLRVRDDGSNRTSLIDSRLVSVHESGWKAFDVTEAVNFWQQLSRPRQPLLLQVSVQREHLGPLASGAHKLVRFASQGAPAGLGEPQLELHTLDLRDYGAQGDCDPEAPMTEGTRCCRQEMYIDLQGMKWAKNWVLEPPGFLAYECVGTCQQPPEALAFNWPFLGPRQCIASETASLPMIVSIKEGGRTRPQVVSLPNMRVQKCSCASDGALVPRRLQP
Sequence of Torsin-1A-interacting protein 1 (Homo sapiens) (Q5JTV8 whole entry, looked up): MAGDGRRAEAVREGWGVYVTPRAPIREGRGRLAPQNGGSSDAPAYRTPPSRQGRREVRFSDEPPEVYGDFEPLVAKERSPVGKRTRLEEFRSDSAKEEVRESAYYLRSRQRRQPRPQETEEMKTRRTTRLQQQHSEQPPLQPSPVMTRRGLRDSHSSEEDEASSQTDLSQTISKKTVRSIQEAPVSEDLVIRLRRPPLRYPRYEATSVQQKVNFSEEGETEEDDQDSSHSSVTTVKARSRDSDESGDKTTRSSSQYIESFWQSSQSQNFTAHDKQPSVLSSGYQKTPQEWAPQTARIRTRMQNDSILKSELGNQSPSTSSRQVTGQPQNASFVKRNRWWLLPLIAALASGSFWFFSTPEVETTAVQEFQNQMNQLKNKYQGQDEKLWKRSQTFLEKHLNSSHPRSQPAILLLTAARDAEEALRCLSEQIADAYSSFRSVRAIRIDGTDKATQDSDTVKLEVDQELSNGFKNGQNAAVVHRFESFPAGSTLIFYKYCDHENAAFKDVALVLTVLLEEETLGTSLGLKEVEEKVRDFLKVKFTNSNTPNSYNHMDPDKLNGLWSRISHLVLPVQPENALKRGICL

As to `CO[C@]12C=C(Br)[C@@H](C[C@@H]1c1cccc(C)c1)[C@@]1(CO1)C2=O`, the composite z-score is 0.194 in experiment [1]; 0.334 in [3]; -0.426 in [4]; -0.83 in [5]; -0.247 in [6]; -0.2 in experiment [7]. The composite z-score in [8] is -0.0852; in experiment [9], -0.373; in [10], -0.157. The molecule also came in with a z-score in experiment [2] of -3.39.
Turning to `C=CCOC(=O)[C@H]1[C@@H]2C(=O)O[C@@H](c3ccccc3)[C@@H](c3ccccc3)N2[C@@H](c2ccc(OCCOC(=O)[C@@H]3C[C@@H]4C(=O)N[C@@H](CCCCNC(C)=O)C(=O)N4[C@@H]3c3ccc(O)cc3)cc2)[C@]12C(=O)Nc1ccc(I)cc12`, the composite z-score in [1] is 1.37; in [3] it was 0.637; in experiment [4], 0.48; in experiment [5] it was -0.215; in experiment [6] it was -0.0519; in experiment [7], 0.131. The composite z-score in experiment [8] was determined as 0.381; in [9] it was 1.65; in [10] it was 1.78. Besides, the z-score in experiment [2] was -1.14.
Take `CCCC[C@@H]1C[C@H]1[C@@H](NC(=O)c1ccccc1)c1ccc(C(F)(F)F)cc1`: the composite z-score was -1.52 in experiment [1]; -1.06 in experiment [3]; -0.17 in experiment [4]; 0.87 in experiment [5]; -0.0084 in [6]; -0.296 in experiment [7]. The values for the composite z-score in experiment [8], in experiment [9] and in experiment [10] were -0.194, -0.309 and -0.501, respectively. The molecule also registered a z-score in experiment [2] of -0.444.
`O=C(NCC(F)(F)F)[C@@H]1c2ccccc2C(=O)N(Cc2ccc(OC(F)(F)F)cc2)[C@H]1c1ccc(CO)cc1`: the composite z-score in experiment [1] was 1.4; in experiment [3], 0.174; in experiment [4], -0.112; in experiment [5] it was 0.0084; in [6], -0.0704; in [7], 0.0839. Besides, the composite z-score is -0.224 in experiment [8], 0.148 in [9] and 0.173 in experiment [10]. The molecule further yielded a z-score in experiment [2] of -0.971.
In the case of `CCOC(=O)C[C@H]1[C@H](OC(=O)c2cc3ccccc3oc2=O)[C@@H](NC(=O)Cc2ccc(OC)cc2)c2cc(OCCCO)ccc2N1C(=O)c1ccc2ccccc2n1`, the composite z-score was 0.178 in [1]; 0.774 in experiment [3]; -0.0597 in [4]; -0.399 in [5]; 0.0257 in [6]; -0.214 in [7]. Moreover, the composite z-score in experiment [8] worked out at 0.0023; in experiment [9], 0.514; in experiment [10], 0.26. Also, the z-score in experiment [2] was -0.664.
`Cc1ccc(S[C@]2(C(=O)O)CC(=O)N(C3Cc4ccccc4C3)[C@@H]2c2ccc(CO)cc2)cc1`: the composite z-score in experiment [1] is 0.0922; in experiment [3], -1.07; in [4], 0.967; in [5] it was 1.1; in [6], 0.0077; in experiment [7] it was -0.0322. For the same molecule, the composite z-score was 0.649 in [8], 0.0148 in experiment [9] and 0.0125 in experiment [10]. Also, the z-score in experiment [2] was -0.0907.
For `Cc1cc(C)c(C(O)C2C=CC3C(=O)N(c4ccccc4)C(=O)C3N2Nc2ccc(C(C)C)cc2)c(C)c1` (stereo not given), the composite z-score was -0.9 in [1]; 0.229 in [3]; 2.15 in experiment [4]; 1.37 in experiment [5]; 0.0792 in experiment [6]; 0.664 in [7]. Also, the composite z-score turned out to be 1.21 in experiment [8], 1.27 in experiment [9] and 2.85 in experiment [10]. The same molecule showed a z-score in experiment [2] of 0.437.
`CN(C)C(=O)[C@]1(CCS(=O)(=O)c2ccccc2)N=C(c2ccc(OCCCO)cc2)O[C@@H]1c1ccccc1N=[N+]=[N-]`: the composite z-score amounted to 1.5 in experiment [1]; 0.814 in experiment [3]; 1.79 in experiment [4]; 0.291 in [5]; 0.119 in experiment [6]; 0.254 in [7]. Further, the composite z-score in experiment [8] worked out at 1.9; in [9], 2.28; in experiment [10], 1. The molecule also had a z-score in [2] of 0.0131.
As to `CCOC(=O)C1=CC[C@@H](c2ccc(OCc3ccccc3)c(OC)c2)N(S(=O)(=O)c2ccc(C)cc2)[C@H]1c1ccc(SC)cc1`, the composite z-score in experiment [1] came to 1.4; in experiment [3] it was 0.458; in experiment [4], 1.23; in experiment [5], 0.298; in experiment [6], 0.155; in experiment [7], 0.0659. Moreover, the figures for the composite z-score in [8], in experiment [9] and in [10] were 1.1, 0.746 and 0.573, respectively. Further, in [2], the z-score was -1.75.
Regarding `COc1ccc(CCN2C(=O)[C@@]3(Cc4ccccc42)c2ccccc2C(=O)N(Cc2ccccc2OC)[C@H]3c2ccc(CO)cc2)cc1`, the composite z-score in experiment [1] is -0.131; in experiment [3] it was -1.03; in [4], 0.0678; in [5], 0.466; in [6] it was -0.1; in experiment [7], -0.155. The values for the composite z-score in experiment [8], in experiment [9] and in [10] were 0.898, -0.119 and -0.749, respectively. In experiment [2], this molecule returned a z-score of -0.601.
Consider `CCCCCCc1nc(-c2cc(C)c(OC)c(C)c2)c(C)c2c1[Si](C(C)C)(C(C)C)OC2`, for which the composite z-score in experiment [1] was -0.226; in experiment [3], -0.0571; in experiment [4], -0.357; in [5] it was 0.34; in [6], -0.0445; in experiment [7] it was 0.184. Moreover, the composite z-score in experiment [8] was 0.116; in experiment [9], -0.116; in experiment [10] it was -0.0116. The z-score in experiment [2] stood at 0.791.
As for `Cn1cccc1C(O)C1C=CC2C(=O)NC(=O)C2N1Nc1ccc(Cl)cc1Cl` (stereo not given), the composite z-score in experiment [1] was 0.981; in experiment [3], -0.378; in [4], 2.24; in experiment [5], 0.879; in experiment [6], 0.0044; in experiment [7], 0.184. The composite z-score stood at 1.92 in [8], 2.08 in experiment [9] and 2.28 in experiment [10]. For the same molecule, in experiment [2], the z-score is -0.202.
As for `COc1ccc([Si](C)(C)[C@H]2[C@H](CC(=O)N(CCO)Cc3ccccc3)O[C@@]3(C(=O)N(Cc4cccc(N5CCOC5=O)c4)c4ccccc43)[C@@H]2C)cc1`, the composite z-score was 0.671 in experiment [1]; 0.498 in experiment [3]; 0.107 in experiment [4]; -0.48 in experiment [5]; -0.154 in experiment [6]; -0.147 in experiment [7]. Further, the composite z-score in [8] is -0.318; in experiment [9], 0.0843; in experiment [10] it was 0.429. Moreover, in experiment [2], the z-score was -4.06.
For `COc1cc(OC)c(C(O)C2C=CC3C(=O)N(c4ccccc4)C(=O)C3N2Nc2ccccc2)cc1Br` (stereo not given), the composite z-score in experiment [1] is 1.4; in experiment [3] it was -0.263; in [4], 1.02; in experiment [5] it was 0.285; in experiment [6], -0.0346; in [7], -0.138. For the same molecule, the composite z-score in [8] was -0.0604; in [9] it was 0.474; in experiment [10], 0.665. In addition, the z-score in experiment [2] was -0.801.
Consider `C=CCNC(=O)[C@H]1[C@@H]2C(=O)O[C@@H](c3ccccc3)[C@@H](c3ccccc3)N2[C@@H](c2ccc(O)cc2)[C@]12C(=O)Nc1ccc(C#CC3(O)CCCCCC3)cc12`, for which the composite z-score in [1] is 0.903; in [3] it was 0.405; in [4] it was 0.823; in [5], 0.215; in experiment [6] it was -0.036; in experiment [7], 0.0358. For the same molecule, the composite z-score in experiment [8] worked out at 0.557; in experiment [9], 0.854; in experiment [10], 0.448. The z-score in experiment [2] was -0.979.
On to `O=C1O[C@H](c2ccccc2)[C@H](c2ccccc2)N2[C@H]1[C@@H](C(=O)Nc1nc3ccccc3s1)[C@]1(C(=O)Nc3ccc(C#CC4(O)CCCCCC4)cc31)[C@H]2c1ccccc1OCCO`, for which the composite z-score in experiment [1] is 1.37; in experiment [3], 0.561; in experiment [4], 1.04; in [5], -0.243; in experiment [6] it was 0.0068; in experiment [7], 0.0469. Further, the figures for the composite z-score in experiment [8], in experiment [9] and in [10] were 0.345, 1.34 and 0.0934, respectively. The z-score in experiment [2] was -2.69.
